Laboratory results from PubChem BioAssay (NCATS).
Inconclusive results are not listed. Calls of active or inactive are those of the source. Unless noted, calls come from the whole dose curve; as a rule, active = well fitted curve in the direction sought with a large enough effect; inconclusive = small, poorly fitted or top-dose-only effect, or another doubt; inactive = no such curve, though single readings can be large; an effect the other way counts as inactive or inconclusive.

How the values were obtained:
[1] = molecular target: Lysosomal acid glucosylceramidase (Homo sapiens) (UniProt P04062); test: Glucocerebrosidase-p2 (AID 348; in the data active = potency below about 10 µM; note: potency is the fitted concentration of half-maximal effect); conditions: purified GBA, blue fluorogenic substrate, 40 min
Chain of Lysosomal acid glucosylceramidase (Homo sapiens) (P04062 whole entry, looked up): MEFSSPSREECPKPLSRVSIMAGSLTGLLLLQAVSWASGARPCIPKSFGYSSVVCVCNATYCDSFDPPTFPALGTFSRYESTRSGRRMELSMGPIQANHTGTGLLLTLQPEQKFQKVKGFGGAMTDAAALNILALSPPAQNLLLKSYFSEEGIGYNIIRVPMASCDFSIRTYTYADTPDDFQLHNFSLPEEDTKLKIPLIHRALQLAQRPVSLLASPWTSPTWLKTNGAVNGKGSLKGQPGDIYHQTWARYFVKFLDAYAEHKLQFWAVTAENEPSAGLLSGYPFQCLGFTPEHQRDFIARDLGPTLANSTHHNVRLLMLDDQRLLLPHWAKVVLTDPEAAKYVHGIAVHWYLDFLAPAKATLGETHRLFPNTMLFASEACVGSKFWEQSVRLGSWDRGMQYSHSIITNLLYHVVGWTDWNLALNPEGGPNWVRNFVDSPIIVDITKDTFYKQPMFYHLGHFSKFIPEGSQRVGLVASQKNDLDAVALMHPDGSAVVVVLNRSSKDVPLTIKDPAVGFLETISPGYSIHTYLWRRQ
Method in brief: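 Normal human glucocerebrosidase (0.2 nM) with blue fluorogenic substrate (80 uM final) in citrate/phosphate pH 5.9 with 10mM sodium taurocholate, 0.01% tween-20; 40 min RT, NaOH/glycine stop; fluorescence Ex 365/Em 440; AC50 from a titration from 0.6 nM upwards.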

[2] = AP1 Signaling Pathway (AID 357; active = well fitted curve in either direction with a large enough effect, not every such curve was filed as active; note: % is set by controls: 0 for no effect and ±100 for the full control effect); conditions: ME-180 AP-1-bla reporter, EGF-induced, beta-lactamase ratio, 5 h; at 7.69 µM (top of the series) unless noted
Method in brief: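 AP-1-bla ME-180 cells with beta-lactamase reporter under AP-1 response element, stimulated with EC50 EGF; compounds titrated, 5 hours at 37 degrees Celsius. CCF4 read at 460/530 nm ratio; positive and negative modulators judged by AC50.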

[3] = molecular target: Cytochrome P450 1A2 (Homo sapiens) (UniProt P05177); test: p450-cyp1a2 (AID 410; calls by dose curve; note: potency is the fitted concentration of half-maximal effect); conditions: recombinant CYP1A2, luciferin-ME demethylation, luminescence; series mostly up to 57 µM
Chain of Cytochrome P450 1A2 (Homo sapiens) (P05177 whole entry, looked up): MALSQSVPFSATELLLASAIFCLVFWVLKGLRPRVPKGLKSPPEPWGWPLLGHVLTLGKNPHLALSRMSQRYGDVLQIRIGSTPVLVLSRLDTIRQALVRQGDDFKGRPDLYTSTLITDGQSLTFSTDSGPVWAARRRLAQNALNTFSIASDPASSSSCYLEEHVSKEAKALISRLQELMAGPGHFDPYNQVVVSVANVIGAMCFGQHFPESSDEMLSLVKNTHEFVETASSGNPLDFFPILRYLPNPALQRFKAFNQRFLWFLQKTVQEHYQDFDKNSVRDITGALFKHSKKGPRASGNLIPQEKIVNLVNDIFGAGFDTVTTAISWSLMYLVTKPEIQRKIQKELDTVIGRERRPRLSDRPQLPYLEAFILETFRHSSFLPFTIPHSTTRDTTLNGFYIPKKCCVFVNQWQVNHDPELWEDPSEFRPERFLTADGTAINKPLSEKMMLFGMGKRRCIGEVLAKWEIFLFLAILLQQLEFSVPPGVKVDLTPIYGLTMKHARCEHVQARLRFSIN
Method in brief: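 O-Demethylation of luciferin 6' methyl ether by human CYP1A2 is monitored as luciferase luminescence. Substrate sits at Km (100uM); enzyme is 20nM. Values are scaled to 57 uM furafylline as maximal inhibition.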

[4] = NFAT Signaling Pathway (AID 444; active = well fitted curve in either direction with a large enough effect, not every such curve was filed as active;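 note: carbachol stimulus at about its EC50 of 1 µM final; % is set by controls: 0 for no effect and ±100 for the full control effect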); conditions: Jurkat NFAT-bla M1, carbachol, beta-lactamase ratio, 5 h; at 7.69 µM (top of the series) unless noted
Method in brief: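 Read-out: CCF4 FRET ratio (460 nm/530 nm) after 1 h RT dye loading, used for %activity and AC50 from titration series. Cells: Jurkat NFAT-β-lactamase/M1 line, treated with compound plus 1 uM carbachol for 5 h, 37 °C.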

[5] = Stat Signaling Pathway (AID 446; active = well fitted curve in either direction with a large enough effect, not every such curve was filed as active;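 note: ME-180 cervical cancer cells given 40 pM IL-6 alongside compound; SIE-controlled beta-lactamase reporter measured as 460/530 nm FRET emission ratio; % is set by controls: 0 for no effect and ±100 for the full control effect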); conditions: ME-180 SIE beta-lactamase reporter, IL-6 stimulated, 5 h; at 7.69 µM (top of the series) unless noted
Method in brief: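 Normalization used AC90 stimulation (300 pM IL-6) and AC90 inhibition (125 nM pan-JAK inhibitor at 40 pM IL-6). The underlying signal is SIE-driven beta-lactamase in ME-180 cells after 5 h IL-6 exposure with compound.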

[6] = molecular target: Glucocorticoid receptor (Homo sapiens) (UniProt P04150); test: GR-GFP Redistribution (AID 450;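 active = compounds whose dose series gives a full or clear partial fitted curve of increased nuclear translocation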; note: potency is the fitted concentration of half-maximal effect); conditions: U2OS GR-GFP nuclear translocation, laser cytometry, 2 h
Chain of Glucocorticoid receptor (Homo sapiens) (P04150 whole entry, looked up, the tested form may be a part): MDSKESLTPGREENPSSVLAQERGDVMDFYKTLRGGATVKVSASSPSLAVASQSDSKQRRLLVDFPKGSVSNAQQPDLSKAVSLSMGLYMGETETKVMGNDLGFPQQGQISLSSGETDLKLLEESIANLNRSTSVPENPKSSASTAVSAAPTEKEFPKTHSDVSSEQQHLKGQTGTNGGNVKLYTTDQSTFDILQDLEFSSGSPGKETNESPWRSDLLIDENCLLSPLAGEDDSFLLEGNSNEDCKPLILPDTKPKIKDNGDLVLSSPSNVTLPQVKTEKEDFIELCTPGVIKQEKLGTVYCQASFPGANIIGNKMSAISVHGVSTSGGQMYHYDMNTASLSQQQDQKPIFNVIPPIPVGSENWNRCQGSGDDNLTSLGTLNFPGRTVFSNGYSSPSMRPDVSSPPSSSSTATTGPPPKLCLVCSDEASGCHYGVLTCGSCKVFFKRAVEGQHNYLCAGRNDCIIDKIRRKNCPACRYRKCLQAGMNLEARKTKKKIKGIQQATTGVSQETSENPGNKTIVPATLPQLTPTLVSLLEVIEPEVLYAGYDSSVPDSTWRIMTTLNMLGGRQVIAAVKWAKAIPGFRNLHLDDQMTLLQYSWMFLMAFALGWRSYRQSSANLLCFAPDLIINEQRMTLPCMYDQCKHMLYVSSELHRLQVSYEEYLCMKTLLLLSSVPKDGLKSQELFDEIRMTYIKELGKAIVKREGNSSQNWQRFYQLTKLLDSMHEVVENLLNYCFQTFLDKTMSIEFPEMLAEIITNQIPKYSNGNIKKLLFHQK

[7] = molecular target: Glucocorticoid receptor (Homo sapiens) (UniProt P04150); test: GR-EFC Redistribution (AID 451; calls by dose curve; note: potency is the fitted concentration of half-maximal effect); conditions: CHO-K1 GR-EFC translocation, beta-gal luminescence, 2 h
Method in brief: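 Translocation of GR-ED fusion to nuclear EA restores b-gal, read by luminescence after 1 h room-temperature detection. Engineered CHO-K1 biosensor cells, 1,000/well, exposed 2 h at 37 C to titrations up to 46 uM final.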

[8] = molecular target: Mitogen-activated protein kinase 10 (Mus musculus) (UniProt Q61831); test: JNK3 AlphaScreen Assay (AID 530; active = well fitted curve in either direction with a large enough effect, not every such curve was filed as active;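 note: kinase came from lysate of stimulated human HepG2 cells; signal reports phosphorylation of biotinylated GST-cJun 1-79 at Ser73 with 10 µM ATP; % is set by controls: 0 for no effect and ±100 for the full control effect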); conditions: JNK3 lysate, c-Jun phosphorylation; series mostly up to 57.1 µM
Method in brief: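 qHTS titrations with 15 min compound pre-incubation before adding ATP (10 uM final). Read-out: AlphaScreen of Ser73-phosphorylated biotin-GST-cJun using HepG2 lysate JNK3 activated by IL-1β and TNFα.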

[9] = molecular target: Cytochrome P450 2C9 (Homo sapiens) (UniProt P11712); test: qHTS Assay for Inhibitors and Substrates of Cytochrome P450 2C9 (AID 883); conditions: recombinant CYP2C9, luciferin-H luminescence, 60 min; series mostly up to 57.1 µM; note: nearly all actives have a fitted effect of over 60% in size; note: potency is the fitted concentration of half-maximal effect
Chain of Cytochrome P450 2C9 (Homo sapiens) (P11712 whole entry, looked up): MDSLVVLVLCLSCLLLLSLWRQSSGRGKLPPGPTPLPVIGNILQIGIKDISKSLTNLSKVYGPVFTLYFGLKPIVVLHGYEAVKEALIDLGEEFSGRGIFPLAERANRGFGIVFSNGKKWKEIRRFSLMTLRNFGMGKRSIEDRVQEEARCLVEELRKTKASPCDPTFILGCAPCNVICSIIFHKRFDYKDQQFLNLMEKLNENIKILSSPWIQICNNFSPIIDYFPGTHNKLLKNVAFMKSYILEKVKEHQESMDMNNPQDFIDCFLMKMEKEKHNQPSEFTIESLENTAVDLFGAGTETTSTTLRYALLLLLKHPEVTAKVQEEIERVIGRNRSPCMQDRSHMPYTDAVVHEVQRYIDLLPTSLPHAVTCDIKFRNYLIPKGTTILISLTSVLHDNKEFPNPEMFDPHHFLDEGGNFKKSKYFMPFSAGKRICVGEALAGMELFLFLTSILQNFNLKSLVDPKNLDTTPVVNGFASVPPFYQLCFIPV
Method in brief: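 Luminescent read-out of deoxyluciferin hydroxylation, normalized to 57uM sulphaphenazole (AC100). Reaction: 10nM enzyme, 100uM Luciferin-H (equal to KM), 25mM KPO4, 10 min compound preincubation, then 60 min with NADPH regeneration, both at 37C.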

[10] = molecular target: Cytochrome P450 3A4 (Homo sapiens) (UniProt P08684); test: qHTS Assay for Inhibitors and Substrates of Cytochrome P450 3A4 (AID 884); conditions: recombinant CYP3A4, Luciferin-PPXE luminescence; series mostly up to 57.1 µM; note: potency is the fitted concentration of half-maximal effect; nearly all actives have a fitted effect of over 50% in size
Chain of Cytochrome P450 3A4 (Homo sapiens) (P08684 whole entry, looked up): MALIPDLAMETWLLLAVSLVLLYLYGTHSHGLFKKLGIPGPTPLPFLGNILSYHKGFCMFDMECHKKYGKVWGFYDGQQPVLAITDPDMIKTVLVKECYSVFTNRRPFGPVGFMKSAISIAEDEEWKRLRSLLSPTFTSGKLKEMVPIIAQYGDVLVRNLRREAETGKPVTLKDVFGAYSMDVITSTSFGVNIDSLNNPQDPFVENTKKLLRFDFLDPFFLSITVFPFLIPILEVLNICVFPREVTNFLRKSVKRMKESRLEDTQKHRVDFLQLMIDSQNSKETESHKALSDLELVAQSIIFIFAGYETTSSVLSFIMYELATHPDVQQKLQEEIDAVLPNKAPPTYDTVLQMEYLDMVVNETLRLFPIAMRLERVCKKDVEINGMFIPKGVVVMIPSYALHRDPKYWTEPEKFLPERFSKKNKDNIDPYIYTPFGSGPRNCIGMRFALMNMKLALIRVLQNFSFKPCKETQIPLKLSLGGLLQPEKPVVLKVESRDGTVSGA
Method in brief: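 Luminescent readout of luciferin produced by CYP3A4 (20 nM) dealkylation of Luciferin-PPXE, 25 uM (its KM). NADPH-driven reaction ran 60 min at RT after 10 min compound preincubation; data scaled to 57 uM ketoconazole as 100% inhibition.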

[11] = molecular target: Cytochrome P450 3A4 (Homo sapiens) (UniProt P08684); test: qHTS Assay for Activators of Cytochrome P450 3A4 (AID 885); conditions: recombinant CYP3A4, Luciferin-PPXE luminescence, 60 min; series mostly up to 57.1 µM; note: nearly all actives have a fitted effect of over 65% in size
Method in brief: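 Human CYP3A4 dealkylates Luciferin-PPXE to luciferin, which luciferase detection converts to light. Substrate was at its KM (25uM), buffer 200mM KPO4, reaction 60 min at RT.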

[12] = molecular target: Dual specificity protein kinase CLK4 (Homo sapiens) (UniProt Q9HAZ1); test: qHTS Assay for Inhibitors of CDC-like Kinase 4 (Kinase-Glo Assay) (AID 1770); conditions: recombinant Clk4, Kinase-Glo ATP depletion luminescence; series mostly up to 66.7 µM; note: nearly all actives have a fitted effect of over 65% in size; note: potency is the fitted concentration of half-maximal effect
Chain of Dual specificity protein kinase CLK4 (Homo sapiens) (Q9HAZ1 whole entry, looked up): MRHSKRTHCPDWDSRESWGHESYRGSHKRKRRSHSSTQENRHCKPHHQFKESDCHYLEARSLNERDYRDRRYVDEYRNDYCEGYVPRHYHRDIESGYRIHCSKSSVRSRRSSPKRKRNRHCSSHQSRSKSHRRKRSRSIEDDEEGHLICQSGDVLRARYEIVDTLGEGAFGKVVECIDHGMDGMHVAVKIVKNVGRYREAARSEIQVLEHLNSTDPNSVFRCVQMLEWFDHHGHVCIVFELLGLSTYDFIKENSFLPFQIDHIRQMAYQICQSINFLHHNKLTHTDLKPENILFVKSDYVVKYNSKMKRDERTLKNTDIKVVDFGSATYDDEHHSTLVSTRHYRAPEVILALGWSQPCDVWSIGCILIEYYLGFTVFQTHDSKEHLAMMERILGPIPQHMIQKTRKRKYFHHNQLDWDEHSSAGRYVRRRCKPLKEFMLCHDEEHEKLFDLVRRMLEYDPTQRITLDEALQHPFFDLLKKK
Method in brief: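 Inhibition was judged from remaining ATP, measured by Ultra-Glo luciferase bioluminescence after Clk4 (25 nM) had acted on RS peptide at 1 uM ATP for 4.5 hours, room temperature.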

[13] = molecular target: Dual specificity protein kinase CLK4 (Homo sapiens) (UniProt Q9HAZ1); test: qHTS Assay for Inhibitors of CDC-like Kinase 4 (ADP-Glo Assay) (AID 1771); conditions: recombinant CLK4, ADP-Glo luminescence; series mostly up to 80 µM; note: nearly all actives have a fitted effect of over 70% in size; note: potency is the fitted concentration of half-maximal effect
Method in brief: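 Compounds are pin-transferred onto substrate mix (100 uM RS peptide, 1 uM ATP), then 25 nM Clk4 is added. After 1 hr at room temperature, ADP-Glo reagent runs 45 min, detection reagent 30 min, then luminescence is read.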

[14] = molecular target: Dual specificity protein kinase CLK4 (Homo sapiens) (UniProt Q9HAZ1); test: qHTS Assay for Inhibitors of CDC-like Kinase 4 (ADP-FP Assay) (AID 1795); conditions: Transcreener ADP fluorescence polarization; series mostly up to 50 µM; note: nearly all actives have a fitted effect of over 60% in size; note: potency is the fitted concentration of half-maximal effect
Method in brief: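 Inhibition of ADP formation by 6.25 nM Clk4 is measured using 1 uM ATP and 100 uM RS repeat peptide over one hour. Produced ADP displaces a fluorescent tracer from antibody, lowering polarization.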

[15] = molecular target: Ubiquitin carboxyl-terminal hydrolase 1 (Homo sapiens) (UniProt O94782); test: Inhibitors of USP1/UAF1: Pilot qHTS (AID 504865); conditions: purified USP1/UAF1, Ub-rhodamine cleavage fluorescence; series mostly up to 54.9 µM; note: nearly all actives have a fitted effect of over 35% in size; note: potency is the fitted concentration of half-maximal effect
Chain of Ubiquitin carboxyl-terminal hydrolase 1 (Homo sapiens) (O94782 whole entry, looked up): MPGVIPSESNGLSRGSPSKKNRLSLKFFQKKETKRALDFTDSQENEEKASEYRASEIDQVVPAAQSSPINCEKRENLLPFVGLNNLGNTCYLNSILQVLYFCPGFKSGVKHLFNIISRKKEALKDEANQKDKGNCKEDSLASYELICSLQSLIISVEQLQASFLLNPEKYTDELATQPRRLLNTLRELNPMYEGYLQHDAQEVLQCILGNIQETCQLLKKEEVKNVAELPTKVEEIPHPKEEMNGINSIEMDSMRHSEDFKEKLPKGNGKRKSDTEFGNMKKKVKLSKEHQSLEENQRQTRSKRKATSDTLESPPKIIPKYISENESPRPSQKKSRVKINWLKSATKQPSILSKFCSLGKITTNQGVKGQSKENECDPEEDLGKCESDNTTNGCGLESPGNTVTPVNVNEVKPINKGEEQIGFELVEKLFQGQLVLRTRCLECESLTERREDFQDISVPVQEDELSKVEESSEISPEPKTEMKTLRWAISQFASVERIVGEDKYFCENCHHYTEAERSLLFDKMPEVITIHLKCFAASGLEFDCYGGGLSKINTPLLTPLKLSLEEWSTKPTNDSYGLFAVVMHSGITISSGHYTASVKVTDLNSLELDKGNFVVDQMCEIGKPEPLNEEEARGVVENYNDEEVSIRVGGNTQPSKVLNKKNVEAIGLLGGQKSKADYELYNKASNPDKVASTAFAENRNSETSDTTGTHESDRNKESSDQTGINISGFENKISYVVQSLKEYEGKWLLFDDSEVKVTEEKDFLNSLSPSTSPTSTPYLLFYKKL
Method in brief: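 Kinetic fluorescence assay: 1nM USP1/UAF1, 15 min compound preincubation, then 150nM Ub-Rho; 480/540 nm.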

[16] = Primary qHTS for small molecule stabilizers of the endoplasmic reticulum resident proteome: Secreted ER Calcium Modulated Protein (SERCaMP) assay (AID 1508630); conditions: SH-SY5Y GLuc-SERCaMP (Gaussia luciferase released on ER calcium loss) secretion, thapsigargin, luminescence; series mostly up to 38.4 µM; note: % is set by controls: 0 for no effect and ±100 for the full control effect
Method in brief: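 The SH-SY5Y reporter protocol was run at 3 concentrations up to 38.3 uM (primary) or 11 concentrations (follow-up): 16 h compound, 100 nM thapsigargin for 4 h, then extracellular luciferase luminescence.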

[17] = qHTS Assay for Identification of Small Molecule Agonists for Hypoxia Response Element Signaling Pathway (AID 914; active = well fitted activation curve with a large enough effect in the signal ratio, with a control signal flat, not every such curve was filed as active; the % refers to the signal ratio; note: % of control where 0% means no effect); conditions: ME-180 (cervical carcinoma) HRE-bla reporter, beta-lactamase ratio, CoCl2, 17 h; activation: hits give high values
Method in brief: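 Cells were plated overnight, pin-dosed with compound in a titration series, co-stimulated with EC50 CoCl2 and incubated 17 hours at 37 degrees Celsius. CCF4 substrate was then loaded, and AC50 values came from the 460nm/530nm ratio.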

[18] = molecular target: 3',5'-cyclic-AMP phosphodiesterase 4B (Homo sapiens) (UniProt Q07343); test: qHTS Assay for Inhibitors of PDE-IV (AID 607; active = well fitted activation curve with a large enough effect in the main read-out, with a control signal flat, not every such curve was filed as active; note: % of control where 0% means no effect); conditions: HEK293 ACTOne CNG channel cells, membrane potential fluorescence; series mostly up to 22.9 µM
Method in brief: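 HEK293 ACTOne cells with CNG channel (1000/well), endogenous PDE4; membrane potential dye, compounds up to 22.9 uM final. Fluorescence Ex 535/Em 590; RO 20-1724 (100 uM final) as reference.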

[19] = molecular target: Cytochrome P450 2C19 (Homo sapiens) (UniProt P33261); test: qHTS Assay for Inhibitors and Substrates of Cytochrome P450 2C19 (AID 899); conditions: recombinant CYP2C19, luciferin-H EGE luminescence; series mostly up to 57.1 µM; note: potency is the fitted concentration of half-maximal effect; nearly all actives have a fitted effect of over 60% in size
Chain of Cytochrome P450 2C19 (Homo sapiens) (P33261 whole entry, looked up): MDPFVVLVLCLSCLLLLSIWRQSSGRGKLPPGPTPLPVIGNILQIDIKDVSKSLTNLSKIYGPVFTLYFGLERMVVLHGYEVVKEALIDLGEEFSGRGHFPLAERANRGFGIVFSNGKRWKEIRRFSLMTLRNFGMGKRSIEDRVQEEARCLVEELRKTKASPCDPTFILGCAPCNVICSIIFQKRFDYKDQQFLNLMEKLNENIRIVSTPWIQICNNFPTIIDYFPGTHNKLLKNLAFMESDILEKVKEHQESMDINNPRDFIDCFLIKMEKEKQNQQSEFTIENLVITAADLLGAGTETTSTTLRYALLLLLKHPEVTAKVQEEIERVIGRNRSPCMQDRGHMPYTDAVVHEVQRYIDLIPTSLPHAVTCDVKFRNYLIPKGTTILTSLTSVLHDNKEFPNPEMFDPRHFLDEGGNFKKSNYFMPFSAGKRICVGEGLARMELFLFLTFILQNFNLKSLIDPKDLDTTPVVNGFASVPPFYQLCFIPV
Method in brief: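 Luminescence readout of luciferin formed from 10uM Luciferin-H EGE (KM level) by 5 nM CYP2C19 in 50mM KPO4. 60 min NADPH-driven reaction at 37C after 10 min compound preincubation; data scaled to 57uM ketoconazole inhibition.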

CS(=O)(=O)Nc1cccc(-c2cncnc2NCc2ccccc2)c1
active: Potency [3] 25.1 µM | Potency [9] 0.398 µM | Potency [10] 0.631 µM
inactive: Potency [1] > 11.4 µM | activity change, negative = inhibition [2] -1.31% | activity change, negative = inhibition [4] 3.36% | activity, negative = inhibition [5] -2.08% | Potency [6] > 46 µM | Potency [7] > 46 µM | Potency [8] | Potency [11] | Potency [12] | Potency [13] | Potency [14] | Potency [15] | outcome [16]

Cc1ccccc1-c1ccc2ncnc(NCc3cccs3)c2c1
active: Potency [3] 2.51 µM | Potency [10] 3.98 µM | Potency [12] 3.98 µM | Potency [13] 3.55 µM | Potency [14] 3.55 µM | Potency [15] 14.1 µM
inactive: Potency [1] > 11.4 µM | activity change, negative = inhibition [2] -9.99% | activity change, negative = inhibition [4] -15.8% | activity, negative = inhibition [5] -13.1% | Potency [6] > 46 µM | Potency [7] > 46 µM | Potency [8] | Potency [11] | activation [17] 2.83% | outcome [16]

Cc1cnc(CNc2ncncc2-c2ccccc2Cl)cn1
inactive: Potency [1] > 11.4 µM | activity change, negative = inhibition [2] -2.38% | activity change, negative = inhibition [4] 13.7% | activity, negative = inhibition [5] -0.675% | Potency [6] > 46 µM | Potency [7] > 46 µM | Potency [8] | Potency [18] | Potency [11] | Potency [12] | Potency [13] | Potency [14] | Potency [15] | outcome [16]
active: Potency [3] 15.8 µM

COc1ccccc1CCn1c(=O)c(-c2ccc(F)c(F)c2)nc2cncnc21
inactive: Potency [1] > 11.4 µM | activity change, negative = inhibition [2] -18.1% | activity change, negative = inhibition [4] 1.01% | activity, negative = inhibition [5] 10.7% | Potency [6] > 9.22 µM | Potency [7] > 46 µM | Potency [8] | Potency [11] | Potency [12] | Potency [13] | Potency [14] | Potency [15] | outcome [16]
active: Potency [3] 2 µM | Potency [9] 6.31 µM | Potency [10] 3.16 µM | Potency [19] 1.26 µM

COc1ncc2nc(-c3cn(C)c4ccccc34)c(=O)n(-c3ccccc3)c2n1
active: Potency [3] 5.01 µM
inactive: Potency [1] > 11.4 µM | activity change, negative = inhibition [2] -0.341% | activity change, negative = inhibition [4] -18.5% | activity, negative = inhibition [5] 6.13% | Potency [6] > 9.22 µM | Potency [7] > 46 µM | Potency [8] | Potency [9] | Potency [11] | Potency [12] | Potency [13] | Potency [14] | Potency [15] | outcome [16]
